In test [1] the target is T1, Serine/threonine-protein kinase TBK1 (Homo sapiens) (UniProt Q9UHD2).
T1 sequence (whole entry): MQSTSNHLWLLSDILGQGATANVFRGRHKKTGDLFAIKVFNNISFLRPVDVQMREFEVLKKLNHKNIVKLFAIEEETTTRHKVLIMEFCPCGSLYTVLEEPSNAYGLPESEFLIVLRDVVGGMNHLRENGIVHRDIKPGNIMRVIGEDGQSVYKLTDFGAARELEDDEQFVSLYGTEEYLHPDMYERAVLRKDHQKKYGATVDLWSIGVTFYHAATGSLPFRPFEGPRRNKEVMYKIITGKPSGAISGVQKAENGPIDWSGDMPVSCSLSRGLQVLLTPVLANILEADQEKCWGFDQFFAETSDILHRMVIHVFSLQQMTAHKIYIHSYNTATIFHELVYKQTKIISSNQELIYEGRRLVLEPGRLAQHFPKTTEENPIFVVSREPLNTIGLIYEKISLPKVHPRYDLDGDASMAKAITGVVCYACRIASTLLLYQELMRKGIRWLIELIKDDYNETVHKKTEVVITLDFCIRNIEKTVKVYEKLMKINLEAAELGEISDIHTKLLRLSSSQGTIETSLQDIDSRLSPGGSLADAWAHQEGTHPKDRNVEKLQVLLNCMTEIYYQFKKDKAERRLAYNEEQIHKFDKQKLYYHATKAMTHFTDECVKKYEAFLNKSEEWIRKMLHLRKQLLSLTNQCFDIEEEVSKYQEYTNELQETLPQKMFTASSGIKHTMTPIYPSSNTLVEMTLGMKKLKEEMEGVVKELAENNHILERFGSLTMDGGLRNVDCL
The conditions noted are these: at 10 µM.

The target in test [2] is T2, TGF-beta receptor type-1 (Homo sapiens) (UniProt P36897).
T2 sequence (whole entry): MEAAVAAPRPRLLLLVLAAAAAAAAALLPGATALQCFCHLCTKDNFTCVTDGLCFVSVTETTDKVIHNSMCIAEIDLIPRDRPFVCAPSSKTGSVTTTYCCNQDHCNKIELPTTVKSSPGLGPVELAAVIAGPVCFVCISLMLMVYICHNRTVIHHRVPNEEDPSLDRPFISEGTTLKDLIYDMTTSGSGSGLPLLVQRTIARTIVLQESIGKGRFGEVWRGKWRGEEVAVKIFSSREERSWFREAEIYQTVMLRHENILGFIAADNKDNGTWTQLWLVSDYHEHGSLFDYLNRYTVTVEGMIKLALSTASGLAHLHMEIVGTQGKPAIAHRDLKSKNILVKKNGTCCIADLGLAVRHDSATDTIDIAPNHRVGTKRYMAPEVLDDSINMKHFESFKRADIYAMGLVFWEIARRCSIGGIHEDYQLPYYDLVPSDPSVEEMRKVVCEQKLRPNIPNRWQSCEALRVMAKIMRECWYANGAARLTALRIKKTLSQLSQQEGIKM
The conditions noted are these: at 1 µM.

The target of test [3] is T2, TGF-beta receptor type-1 (Homo sapiens). The conditions noted are these: at 10 µM.
The target in test [4] is Insulin-like growth factor 1 receptor (Homo sapiens) (UniProt P08069). The conditions noted are these: at 1 µM.
The target is the same in test [5]. The note with it: at 10 µM.
In test [6] the target is T3, Inhibitor of nuclear factor kappa-B kinase subunit alpha (Homo sapiens) (UniProt O15111).
T3 sequence (whole entry): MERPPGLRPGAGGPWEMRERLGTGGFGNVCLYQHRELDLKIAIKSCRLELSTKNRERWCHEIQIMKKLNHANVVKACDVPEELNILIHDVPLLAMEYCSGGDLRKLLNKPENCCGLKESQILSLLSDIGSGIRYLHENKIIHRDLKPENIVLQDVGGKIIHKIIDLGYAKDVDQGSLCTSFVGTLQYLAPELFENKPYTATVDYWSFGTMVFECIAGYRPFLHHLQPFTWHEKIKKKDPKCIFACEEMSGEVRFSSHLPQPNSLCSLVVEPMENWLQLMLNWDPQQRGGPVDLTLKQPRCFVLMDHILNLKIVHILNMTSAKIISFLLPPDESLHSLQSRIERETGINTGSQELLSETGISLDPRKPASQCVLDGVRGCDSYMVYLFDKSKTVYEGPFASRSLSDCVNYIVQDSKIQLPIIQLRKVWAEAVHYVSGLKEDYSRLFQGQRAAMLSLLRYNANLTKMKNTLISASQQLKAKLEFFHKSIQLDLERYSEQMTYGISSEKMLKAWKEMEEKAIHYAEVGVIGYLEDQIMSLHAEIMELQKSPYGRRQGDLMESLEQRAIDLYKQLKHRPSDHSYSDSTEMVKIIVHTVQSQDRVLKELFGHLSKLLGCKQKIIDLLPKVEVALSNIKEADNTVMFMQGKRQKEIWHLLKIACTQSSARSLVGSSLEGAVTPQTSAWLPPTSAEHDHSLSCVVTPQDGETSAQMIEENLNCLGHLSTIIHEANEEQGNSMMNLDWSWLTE
The conditions noted are these: at 1 µM.

Test [7] addresses T3, Inhibitor of nuclear factor kappa-B kinase subunit alpha (Homo sapiens). The conditions noted are these: at 10 µM.
Test [8] concerns the target T4, Inhibitor of nuclear factor kappa-B kinase subunit beta (Homo sapiens) (UniProt O14920).
T4 sequence (whole entry): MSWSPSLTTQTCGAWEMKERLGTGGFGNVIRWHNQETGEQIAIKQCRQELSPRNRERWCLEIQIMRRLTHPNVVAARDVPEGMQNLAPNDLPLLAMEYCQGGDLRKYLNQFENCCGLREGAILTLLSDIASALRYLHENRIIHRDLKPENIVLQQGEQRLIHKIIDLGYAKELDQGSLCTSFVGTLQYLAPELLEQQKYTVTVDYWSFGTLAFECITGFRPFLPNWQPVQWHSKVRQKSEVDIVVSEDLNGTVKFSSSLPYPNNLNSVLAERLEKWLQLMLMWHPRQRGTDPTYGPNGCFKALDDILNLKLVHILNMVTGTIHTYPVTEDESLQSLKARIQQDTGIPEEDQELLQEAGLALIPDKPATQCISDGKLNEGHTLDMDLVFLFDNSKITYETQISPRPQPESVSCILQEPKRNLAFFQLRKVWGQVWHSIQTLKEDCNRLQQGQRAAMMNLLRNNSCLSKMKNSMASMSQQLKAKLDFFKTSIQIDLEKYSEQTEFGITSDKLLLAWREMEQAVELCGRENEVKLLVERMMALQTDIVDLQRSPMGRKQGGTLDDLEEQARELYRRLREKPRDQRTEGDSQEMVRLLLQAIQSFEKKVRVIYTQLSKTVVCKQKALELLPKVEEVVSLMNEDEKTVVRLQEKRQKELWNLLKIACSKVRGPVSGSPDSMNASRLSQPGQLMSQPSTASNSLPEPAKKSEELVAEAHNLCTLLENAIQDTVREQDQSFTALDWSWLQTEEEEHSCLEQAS
The conditions noted are these: at 1 µM.

Test [9] has as its target T4, Inhibitor of nuclear factor kappa-B kinase subunit beta (Homo sapiens). The conditions noted are these: at 10 µM.
Test [10] has as its target Insulin receptor (Homo sapiens) (UniProt P06213). The note with it: at 1 µM.

Molecules are shown by their SMILES.

The results in this text go back to ChEMBL document CHEMBL2218924, “A broad activity screen in support of a chemogenomic map for kinase signalling research and drug discovery” (Biochem J, 2013).

Insulin receptor (Homo sapiens), sequence (P06213 28-758 limits assumed): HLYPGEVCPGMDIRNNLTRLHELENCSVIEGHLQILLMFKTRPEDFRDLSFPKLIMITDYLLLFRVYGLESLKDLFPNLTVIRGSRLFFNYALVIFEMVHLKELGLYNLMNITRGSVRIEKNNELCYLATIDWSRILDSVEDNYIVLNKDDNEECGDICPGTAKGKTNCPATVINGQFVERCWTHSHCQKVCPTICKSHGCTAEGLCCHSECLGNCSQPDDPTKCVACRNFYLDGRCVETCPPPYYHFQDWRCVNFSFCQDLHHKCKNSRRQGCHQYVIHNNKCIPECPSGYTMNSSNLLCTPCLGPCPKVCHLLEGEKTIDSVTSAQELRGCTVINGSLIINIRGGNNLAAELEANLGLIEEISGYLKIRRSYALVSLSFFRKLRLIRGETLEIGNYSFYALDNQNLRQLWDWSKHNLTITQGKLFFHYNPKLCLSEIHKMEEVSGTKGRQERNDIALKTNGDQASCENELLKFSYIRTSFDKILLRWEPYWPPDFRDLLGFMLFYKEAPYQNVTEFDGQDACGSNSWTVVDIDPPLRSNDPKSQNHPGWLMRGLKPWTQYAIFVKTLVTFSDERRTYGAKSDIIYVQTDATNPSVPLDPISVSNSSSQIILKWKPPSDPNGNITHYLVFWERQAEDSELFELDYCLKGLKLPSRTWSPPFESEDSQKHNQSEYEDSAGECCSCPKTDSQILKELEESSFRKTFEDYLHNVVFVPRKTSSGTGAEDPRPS
Insulin receptor (Homo sapiens), sequence (P06213 763-1382 limits assumed): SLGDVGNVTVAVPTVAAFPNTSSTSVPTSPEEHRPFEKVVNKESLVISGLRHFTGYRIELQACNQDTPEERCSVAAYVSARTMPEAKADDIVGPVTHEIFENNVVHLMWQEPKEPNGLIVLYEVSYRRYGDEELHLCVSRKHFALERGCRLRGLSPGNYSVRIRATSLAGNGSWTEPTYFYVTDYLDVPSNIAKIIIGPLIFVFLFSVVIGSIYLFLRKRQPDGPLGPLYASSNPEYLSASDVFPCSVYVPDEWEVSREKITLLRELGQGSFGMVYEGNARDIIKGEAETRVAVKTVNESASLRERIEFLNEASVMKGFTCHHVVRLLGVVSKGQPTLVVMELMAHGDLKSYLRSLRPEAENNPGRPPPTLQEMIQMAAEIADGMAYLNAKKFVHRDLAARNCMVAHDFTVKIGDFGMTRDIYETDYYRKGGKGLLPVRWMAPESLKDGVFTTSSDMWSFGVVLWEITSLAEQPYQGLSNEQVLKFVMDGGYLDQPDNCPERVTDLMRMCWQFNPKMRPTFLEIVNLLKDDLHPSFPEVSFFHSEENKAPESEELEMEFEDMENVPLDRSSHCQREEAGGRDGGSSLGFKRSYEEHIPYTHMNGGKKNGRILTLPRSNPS
Insulin-like growth factor 1 receptor (Homo sapiens), sequence (P08069 31-736 limits assumed): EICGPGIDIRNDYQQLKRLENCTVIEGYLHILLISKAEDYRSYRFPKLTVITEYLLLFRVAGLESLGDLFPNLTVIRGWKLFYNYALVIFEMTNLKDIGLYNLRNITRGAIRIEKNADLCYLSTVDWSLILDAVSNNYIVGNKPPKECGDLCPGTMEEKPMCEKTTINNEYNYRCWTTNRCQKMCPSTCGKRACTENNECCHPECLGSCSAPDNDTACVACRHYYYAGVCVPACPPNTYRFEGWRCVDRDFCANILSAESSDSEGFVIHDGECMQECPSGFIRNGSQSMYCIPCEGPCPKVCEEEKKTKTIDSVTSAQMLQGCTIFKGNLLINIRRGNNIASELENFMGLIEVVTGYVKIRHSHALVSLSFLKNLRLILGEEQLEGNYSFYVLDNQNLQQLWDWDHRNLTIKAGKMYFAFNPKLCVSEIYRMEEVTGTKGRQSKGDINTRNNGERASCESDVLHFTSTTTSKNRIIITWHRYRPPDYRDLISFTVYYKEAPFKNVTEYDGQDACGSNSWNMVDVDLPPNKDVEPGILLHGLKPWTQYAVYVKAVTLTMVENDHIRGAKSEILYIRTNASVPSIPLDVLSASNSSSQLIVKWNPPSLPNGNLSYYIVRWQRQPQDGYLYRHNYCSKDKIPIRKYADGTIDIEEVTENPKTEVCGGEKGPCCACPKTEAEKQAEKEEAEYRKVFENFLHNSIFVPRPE
Insulin-like growth factor 1 receptor (Homo sapiens), sequence (P08069 741-1367 limits assumed): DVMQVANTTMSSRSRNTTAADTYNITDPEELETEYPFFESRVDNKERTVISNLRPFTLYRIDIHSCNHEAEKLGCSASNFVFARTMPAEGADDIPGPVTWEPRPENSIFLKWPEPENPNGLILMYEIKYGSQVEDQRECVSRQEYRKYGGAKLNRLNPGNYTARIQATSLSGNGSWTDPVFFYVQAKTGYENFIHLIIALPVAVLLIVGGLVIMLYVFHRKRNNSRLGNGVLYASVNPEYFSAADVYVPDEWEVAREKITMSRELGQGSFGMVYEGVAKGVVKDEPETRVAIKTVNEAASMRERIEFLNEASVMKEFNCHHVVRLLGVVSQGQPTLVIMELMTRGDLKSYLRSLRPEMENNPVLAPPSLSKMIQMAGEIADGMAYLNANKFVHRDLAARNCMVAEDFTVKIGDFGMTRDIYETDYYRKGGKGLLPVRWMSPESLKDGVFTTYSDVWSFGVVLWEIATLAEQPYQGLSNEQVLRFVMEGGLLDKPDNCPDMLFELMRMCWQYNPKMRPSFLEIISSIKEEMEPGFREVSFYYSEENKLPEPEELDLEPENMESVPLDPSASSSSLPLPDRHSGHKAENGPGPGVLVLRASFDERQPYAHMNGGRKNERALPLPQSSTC

One may read the residual activity as the signal under treatment as a percentage of the control signal. With `Cc1nc2cc3nc(-c4cccs4)cnc3cc2n1C`, the residual activity in test [1] was 87%; in test [2], 98%; in test [3], 118%; in test [4] it was 115%; in test [5], 106%; in test [6], 125%. The residual activity in [7] turned out to be 106%; in [8] it was 106%; in [9], 106%; in [10], 117%.
In the case of `NC(=O)c1ccc2[nH]c(-c3ccc(Oc4ccc(Cl)cc4)cc3)nc2c1`, the residual activity in test [1] was found to be 60%; in test [2], 84%; in [3] it was 85%; in test [4], 89%; in [5] it was 85%; in [6] it was 123%. In addition, the residual activity in [7] amounted to 137%; in [8], 108%; in test [9] it was 106%; in [10], 102%.
On to `CC#CC(=O)Nc1cc2c(Nc3ccc(F)c(Cl)c3)ncnc2cn1`, for which the residual activity was found to be 72% in [1]; 74% in [2]; 89% in test [3]; 98% in [4]; 93% in test [5]; 97% in test [6]. The residual activity in [7] worked out at 95%; in test [8] it was 96%; in [9] it was 96%; in test [10], 101%.
`COc1ccc(OC)c2c(=S)c3ccccc3[nH]c12`: the residual activity in test [1] is 67%; in test [2], 101%; in test [3], 81%; in test [4] it was 98%; in [5], 101%; in test [6] it was 99%. Besides, the residual activity in test [7] worked out at 102%; in test [8], 95%; in test [9] it was 95%; in [10], 99%.
Regarding `COc1cc2ncnc(Nc3ccc(Oc4ccccc4)cc3)c2cc1OC`, the residual activity in [1] was found to be 57%; in test [2] it was 99%; in test [3], 98%; in [4] it was 110%; in test [5], 89%; in test [6], 117%. Also, the residual activity in test [7] was 101%; in [8] it was 103%; in test [9] it was 122%; in [10], 110%.
Turning to `Cn1cc(/C=C2\C(=O)Nc3ccc(S(N)(=O)=O)cc32)c2ccccc21`, the residual activity in test [1] turned out to be 10%; in test [2], 100%; in [3] it was 96%; in test [4], 81%; in [5], 86%; in [6] it was 100%. Also, the residual activity is 92% in test [7], 87% in [8], 78% in [9] and 91% in test [10].
On to `O=[N+]([O-])c1ccc(-c2nc(-c3ccc(F)cc3)c(-c3ccncc3)[nH]2)cc1`, for which the residual activity in test [1] was 76%; in test [2] it was 61%; in test [3], 59%; in test [4], 97%; in [5], 105%; in [6], 119%. The residual activity amounted to 99% in test [7], 129% in [8], 111% in [9] and 107% in test [10].
As to `O=Nc1c(-c2c(O)[nH]c3ccccc23)[nH]c2ccccc12`, the residual activity in test [1] turned out to be 1%; in [2] it was 104%; in test [3] it was 73%; in test [4], 40%; in test [5], 20%; in [6], 76%. The residual activity in test [7] was determined as 57%; in [8] it was 87%; in test [9], 67%; in [10], 17%.
Turning to `Nc1ccc2ncnc(NCCc3ccc(Oc4ccccc4)cc3)c2c1`, the residual activity in test [1] came out at 62%; in test [2], 117%; in test [3] it was 112%; in test [4] it was 116%; in test [5], 119%; in test [6] it was 107%. Further, the residual activity in test [7] is 101%; in test [8], 115%; in test [9] it was 110%; in test [10] it was 139%.
`Ic1cccc(CSc2nnc(-c3ccncc3)o2)c1`: the residual activity in [1] worked out at 6%; in test [2], 82%; in test [3] it was 79%; in test [4], 79%; in [5], 95%; in test [6], 80%. Also, the residual activity came out at 72% in test [7], 87% in [8], 79% in [9] and 93% in [10].
In the case of `Cn1cnc2cc3c(Nc4cccc(Br)c4)ncnc3cc21`, the residual activity in test [1] turned out to be 63%; in test [2], 86%; in test [3] it was 85%; in [4] it was 109%; in [5] it was 90%; in [6], 92%. The residual activity in test [7] is 104%; in [8], 95%; in test [9] it was 94%; in [10], 102%.
With `COc1ccc(CNc2nc(N(CCO)CCO)nc3c2ncn3C(C)C)cc1`, the residual activity in test [1] worked out at 55%; in test [2] it was 88%; in test [3] it was 74%; in test [4] it was 94%; in test [5], 88%; in test [6], 101%. Further, the residual activity was 102% in test [7], 112% in test [8], 99% in [9] and 99% in test [10].
`O=C1Nc2cc(Br)ccc2/C1=C1/Nc2ccccc2/C1=N\O`: the residual activity amounted to 15% in test [1]; 88% in test [2]; 77% in test [3]; 99% in test [4]; 101% in [5]; 105% in [6]. Moreover, the residual activity in [7] was determined as 100%; in test [8], 101%; in test [9] it was 85%; in test [10], 75%.
For `O=c1c2ccccc2[nH]c(=S)n1CCN1CCC(=C(c2ccc(F)cc2)c2ccc(F)cc2)CC1`, the residual activity in test [1] is 68%; in test [2], 95%; in test [3], 80%; in test [4], 112%; in test [5], 93%; in test [6], 87%. Also, the residual activity in test [7] is 128%; in [8], 114%; in [9] it was 105%; in test [10] it was 109%.
Consider `Oc1ccc(Nc2nc(-c3ccc(Cl)cc3)cs2)cc1`, for which the residual activity came out at 80% in test [1]; 123% in test [2]; 100% in test [3]; 103% in [4]; 108% in test [5]; 102% in [6]. Further, the residual activity in test [7] worked out at 134%; in test [8], 115%; in test [9], 110%; in test [10] it was 112%.
In the case of `Cn1nc2c3c(cccc31)C(=O)c1ccccc1-2`, the residual activity in test [1] turned out to be 55%; in test [2], 85%; in test [3], 76%; in [4], 89%; in test [5], 99%; in test [6], 110%. Moreover, the residual activity was found to be 82% in [7], 100% in test [8], 87% in test [9] and 94% in test [10].
